Reference: PubChem BioAssay AID588692 (Broad Institute, 2011)
The whole screen tested about 360,000 compounds, of which about 830 (0.23%) were called active.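 Rule for the calls: active = mean luciferase reporter signal, scaled so untreated is 0 and the glycosylation-blocking control 100, at or above a set limit in every replicate; inconclusive = mean reaches the limit but not every replicate does; inactive = mean below the limit.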 The entries come from a sample that favours actives as a whole.

Test: increase of ERlucT glycosylation luciferase signal, primary screen, N-linked glycosylation inhibitor project, D54 ERlucT cells, luminescence, set 2 (AID 588692);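 note: luciferase carries N-glycosylation sites so blocking glycosylation raises the light; 0% = median of neutral control wells and 100% = median of 100 nM tunicamycin wells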
Conditions: 24 h, at 12.5 µM, active compounds read high, percent of 100 nM tunicamycin response

Row | SMILES | reporter increase
1 | O=C(N/N=C/c1cccc(Br)c1)c1ccc(N2CCCC2=O)cc1 | 29.6% (active)
2 | O=[N+]([O-])c1cc(S(=O)(=O)Nc2cccc(Cl)c2)ccc1N=Nc1c(O)[nH]c2ccccc12 | -5.47% (inactive)
3 | CCN(C(=O)COC(=O)c1cc(S(=O)(=O)N2CCc3ccccc32)ccc1OC)C1CCS(=O)(=O)C1 (configuration not stated) | -1.41% (inactive)
4 | O=C(NCc1ccc2c(c1)OCO2)c1cc([N+](=O)[O-])ccc1N1CCOCC1 | 25.7% (active)
5 | COc1ccc(C(=O)NCC(c2ccco2)N2CCc3ccccc32)cc1OC (configuration not stated) | 2.39% (inactive)
6 | CC1(C)O[C@@H]2[C@H](O1)[C@@H](COS(=O)(=O)O)O[C@H]2n1ccc(=O)[nH]c1=O | 2.9% (inactive)
7 | CN(C)C(=O)c1coc2nc3ccccc3nc12 | 0.129% (inactive)
8 | O=C(Nc1ccc(S(=O)(=O)N2CCc3ccccc3C2)cc1)c1ccccc1 | -1.85% (inactive)
9 | COc1ccc(C2=Nn3c(nnc3-c3ccccc3OC)SC2)cc1OC1CCCC1 | 33.9% (active)
10 | CC1CCN(c2ccc(C(=O)NCc3ccc4c(c3)OCO4)cc2[N+](=O)[O-])CC1 | -1.89% (inactive)
11 | Cc1cccc(C)c1OCCN1CCOCC1 | -0.152% (inactive)
12 | OCc1ccc(-c2ccccc2)c(-c2ccccc2)c1 | 2.12% (inactive)
13 | C=CCn1c(SCC(=O)NCCCO)nc2sc3c(c2c1=O)CCC3 | 0.299% (inactive)
14 | CSc1cc(C)n(-c2ccccc2C)c(=S)c1C(C)=O | -0.347% (inactive)
15 | Cn1c(=O)n(C)c2cc(S(=O)(=O)Nc3ccc(F)cc3)ccc21 | 2.56% (inactive)
16 | CNC(=O)C(NC(=O)c1ccccc1)=C(C)C | -0.912% (inactive)
17 | O=C(O)CC(Cc1ccccc1)C(=O)Nc1ccc([N+](=O)[O-])cc1 (configuration not stated) | -1.27% (inactive)
18 | CC[C@H](C)C(=O)N[C@H]1CCCN1C(=O)/C=C/c1ccccc1 | -0.751% (inactive)
19 | COc1cc(N/C=C2\CC(=O)NC(C)=C2C#N)cc(OC)c1OC | 0.911% (inactive)
20 | O=C(Nc1cccc(Cc2ccccc2)c1)Nc1ccc2nc([C@@H]3O[C@H](CO)[C@@H](O)[C@H](O)[C@H]3O)[nH]c2c1 | 0.008% (inactive)
21 | CCn1nc(C(=O)NNC(=O)C2CSC3(C)CCC(=O)N23)c2ccccc2c1=O (configuration not stated) | -0.092% (inactive)
22 | O=C(NCCCn1ccnc1)c1cc(Br)c(Br)s1 | -1.37% (inactive)
23 | Cc1cc2oc(=O)cc(CN(C)Cc3ccccc3)c2cc1Cl | 0.116% (inactive)
24 | Cc1ccc2nc(-c3ccncc3)cc(C(=O)Nc3ccncc3)c2c1 | 29.9% (active)

Row | SMILES | reporter increase
25 | COc1ccccc1CNC(=O)CNC(=O)c1cn(-c2ccccc2OC)c(=O)c2ccccc12 | 1.89% (inactive)
26 | Cc1ccc(C)c(NC(=O)C2Cc3ccccc3CN2C(=O)OCc2ccccc2)c1 (configuration not stated) | -1.83% (inactive)
27 | CCCC(=O)Nc1nc2ccc(NC(=O)c3c(F)c(F)c(OC)c(F)c3F)cc2s1 | 45.8% (active)
28 | CC(C)CCNC(=O)Cn1c(=O)oc2cc(S(=O)(=O)N3CC(C)CC(C)C3)ccc21 (configuration not stated) | 114% (active)
29 | O=C(CNCc1ccco1)Nc1cc(S(=O)(=O)N2CCOCC2)ccc1N1CCCC1 | 2.55% (inactive)
30 | CCN(CC)CCNCC(=O)Nc1ccc(Oc2ccccc2)cc1 | 0.423% (inactive)
31 | CC(NCc1cccs1)C(=O)Nc1cc(Cl)cc(Cl)c1 (configuration not stated) | 0.0655% (inactive)
32 | N#Cc1cc([N+](=O)[O-])ccc1NCC1CCCO1 (configuration not stated) | -0.076% (inactive)
33 | CC[C@H]1OC(=O)[C@H](C)[C@@H](O[C@H]2C[C@@](C)(OC)[C@@H](O)[C@H](C)O2)[C@H](C)[C@@H](O[C@@H]2O[C@H](C)C[C@H](N(C)C)[C@H]2O)[C@](C)(O)C[C@@H](C)[C@@H]2N[C@@H](COCCOC)O[C@H]([C@H]2C)[C@]1(C)O | 0.0685% (inactive)
34 | C=CCC[C@@H](Cc1ccc(F)cc1)C(=O)OC[C@H](Cc1c[nH]c2ccccc12)NC(=O)[C@@H](CC=C)CC(=O)N(CCO)Cc1ccccc1 | -0.357% (inactive)
35 | O=c1ccc2cc(S(=O)(=O)NCCCc3ccccc3)ccc2[nH]1 | -0.159% (inactive)
36 | Cc1ccc2c(c1)NC(=O)[C@@]1(C)[C@@H](c3ccccc3)[C@H]3COc4ccc(Cl)cc4[C@@H]3N1C2=O | 19.6% (inactive)
37 | O=C(NCC1CCCO1)C(C(=O)c1ccccc1)n1cc(Cl)ccc1=O (configuration not stated) | 1.12% (inactive)
38 | O=C1/C(=C\c2ccc(O)cc2)CCC1CNc1ccc(Cl)cc1 (configuration not stated) | 10.4% (inactive)
39 | CC(=O)Nc1ccc(SCC(=O)NC(=O)c2ccc(Cl)cc2)cc1 | -6.32% (inactive)
40 | CSc1ncnc2c1ncn2CCCNCc1ccco1 | -1.13% (inactive)
41 | O=C(Nc1ccc(N2CCCC2=O)cc1)c1cncc(Br)c1 | -9.16% (inactive)
42 | CC(C)c1ccc(NC(=O)CCN2C(=O)c3ccc([N+](=O)[O-])cc3C2=O)cc1 | 1.26% (inactive)
43 | Cc1ccc(OCC(=O)Nc2ccc(N3CCN(C(=O)c4ccco4)CC3)cc2)c(C)c1 | -5.46% (inactive)
44 | CSCCC(C(=O)NC1=NCCS1)N1C(=O)c2ccccc2C1=O (configuration not stated) | -0.003% (inactive)
45 | Cc1cc(C)c2nc3nc(C)cc(C)c3c(N)c2c1 | 79% (active)
46 | O=C(NCCN1CCOCC1)c1cc(Sc2cccc(Cl)c2)nc2ccccc12 | -2.52% (inactive)
47 | O=C(N/N=C/C=C/c1ccccc1)C1CC1(c1ccccc1)c1ccccc1 (configuration not stated) | -0.496% (inactive)
